target: T1, Aspartate--tRNA(Asp/Asn) ligase (Mycobacterium tuberculosis (strain ATCC 25618 / H37Rv)) (UniProt P9WFW3); test: Assay for Asp RNA synthetase-1 from Mycobacterium tuberculosis; format: functional; design: scale not given: in the data most compounds retested in dose-response had high values; conditions: 30 µM
T1 sequence (whole entry): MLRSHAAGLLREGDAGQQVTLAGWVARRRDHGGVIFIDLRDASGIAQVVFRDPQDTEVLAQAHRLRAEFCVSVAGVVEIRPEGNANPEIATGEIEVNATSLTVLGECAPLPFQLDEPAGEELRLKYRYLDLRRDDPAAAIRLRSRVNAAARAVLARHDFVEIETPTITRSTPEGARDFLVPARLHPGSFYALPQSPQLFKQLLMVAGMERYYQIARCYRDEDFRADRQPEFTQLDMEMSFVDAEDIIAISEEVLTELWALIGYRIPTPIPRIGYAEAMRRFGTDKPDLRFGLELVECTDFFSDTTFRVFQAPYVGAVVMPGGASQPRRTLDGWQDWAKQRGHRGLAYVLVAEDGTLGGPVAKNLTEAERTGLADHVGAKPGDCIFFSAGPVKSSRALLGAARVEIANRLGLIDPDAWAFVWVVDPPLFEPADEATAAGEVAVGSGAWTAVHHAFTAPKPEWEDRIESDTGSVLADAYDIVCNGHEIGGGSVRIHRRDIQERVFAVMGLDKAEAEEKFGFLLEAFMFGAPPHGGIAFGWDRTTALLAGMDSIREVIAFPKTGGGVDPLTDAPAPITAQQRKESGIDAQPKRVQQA

| SMILES | Percent Effect |
| --- | --- |
| c1ccc(OCCN2CCCC(c3noc(C4CC4)n3)C2)cc1 (centres undefined) | -0.885% |
| CNC(=O)c1cccc(CNC(=O)C2CC(=O)N(CCN(C)C)C2)c1 (centres undefined) | -2.01% |
| CCOC1CCN(C(=O)c2c(Cl)c3ccccc3n2C)CC1 | -2.01% |
| O=C(Nc1cccc(OCc2ccc(F)cc2)c1)C1COCCO1 (centres undefined) | -1.28% |
| Cc1cc(S(=O)(=O)N2CCCc3ccc(F)cc32)sc1C(=O)O | 1.87% |
| COC1CCCN(C(=O)Nc2nc(C)n(C)n2)C1 (centres undefined) | -3.53% |
| O=C(NCCNS(=O)(=O)c1ccc2c(c1)CCCC2)c1ccoc1 | 8.29% |
| COc1ccc(-n2cnnc2SCCC#N)cn1 | -0.885% |
| O=C(NCCCn1ccnc1)N1CCCC1c1ccncc1 (centres undefined) | -2.68% |
| Cc1cccnc1NC(=O)C1CCCN1Cc1ccccc1 (centres undefined) | -1.55% |
| COc1ncccc1NC(=O)N1CCC(CNC(C)=O)CC1 | -1.39% |
| CCNC(=O)NC(=O)CSC(C)c1ccccc1F (centres undefined) | 2.19% |
| CCN(CC)C(=O)CCNC(=O)Cc1nc(-c2ccco2)oc1C | -1.21% |
| CS(=O)(=O)NCC(=O)NC1CCc2nccn2C1 (centres undefined) | 2.91% |
| CCCS(=O)(=O)N1C[C@H]2OC(=O)N(CCc3cccc(Cl)c3)[C@H]2C1 | -4.26% |
| O=C1O[C@@H]2CN(Cc3ccccc3)C[C@@H]2N1CCCN1CCOCC1 | -3.37% |
| CCC(=O)NCc1cc(Br)ccc1OC(F)F | 0.885% |
| O=C(c1ccsc1)N1C[C@@H](CN2CCCC2)[C@@H](CO)C1 | -2.54% |
| CCC[C@@H]1CN(S(=O)(=O)c2ccc(C)c(F)c2)C[C@H]1N(C)C | 0.149% |
| CC(C)CN1CCCn2nc(CNC(=O)CCCc3cn[nH]c3)cc2C1 | -0.885% |

| SMILES | Percent Effect |
| --- | --- |
| COc1cccc(CN(C)C(=O)CN2CCN(c3nccn3C)CC2)c1 | 2.95% |
| CC(C)n1ccnc1C1CCCN(c2ccnc3ccccc23)C1 (centres undefined) | -3.69% |
| C[S+]([O-])CCCNC(=O)c1cc(Br)c2c(c1)OCCO2 (centres undefined) | -1.74% |
| Cc1n[nH]c(C2CN(CC(=O)NCc3ccco3)CCO2)n1 (centres undefined) | 0.448% |
| CCn1cc(NC(=O)NC2CCCc3c2cnn3CCO)cn1 (centres undefined) | -3.64% |
| CN(CC1(O)CCCN(CCC2CCCCC2)C1=O)C1CCOCC1 (centres undefined) | 0.172% |
| Cc1cnn(CCNCc2ccc(OCC(N)=O)cc2)c1 | -4.2% |
| Cc1cc(C)n(CC2CCCCN2CC(=O)Nc2nncs2)n1 (centres undefined) | -0.218% |
| CSC(C)(C)CNC(=O)NCCC1CCN(C)CC1 | -1.57% |
| Cc1nc(C2CCCN2C(=O)CNS(C)(=O)=O)no1 (centres undefined) | 0.586% |
| Cc1cc(C)nc(N2Cc3cnn(Cc4ccc(F)cc4)c3C2)n1 | -2.29% |
| CCC(=O)N1CC[C@@H](c2ccc3ccccc3c2)[C@H](O)C1 | 2.26% |
| COC(=O)CCN1CCCC1c1cccc2c1OCCO2 (centres undefined) | -1.34% |
| CSC(C)(C)CNC(=O)NC1CCSCC1 | 0.103% |
| CN1C(=O)CC(C(=O)O)C12CCN(Cc1ccc(Cl)cc1F)CC2 (centres undefined) | -1.62% |
| CCS(=O)(=O)N1CCC(c2nnc(CN3CCOCC3)n2C)CC1 | -1.39% |
| Cc1nc2c(c(C)c1CC(=O)Nc1ccc(Cl)cc1)c(=O)[nH]n2C | -4.86% |
| CN(Cc1cc[nH]n1)C(=O)c1cccc(CCC(C)(C)O)c1 | -0.264% |
| Cc1cc(S(=O)(=O)N2CCCc3cc(F)cc(F)c32)sc1C(=O)O | -0.908% |
